Measurements: the supplement of paper PMC10849652
Of roughly 7,900 targets only a part is listed; those with a hit were picked by preference. About 0.6% of all pairs of compound and target were hits.

Key:
Assay in all cases: log2 fold change, soluble protein after heating vs DMSO (PISA); higher = thermal stabilisation; K562 cells, 10 uM, 30 min; active = over 0.2 and 3.5 SD of the protein, either way, in both replicates (recomputed)
erlotinib = compound: C#Cc1cccc(Nc2ncnc3cc(OCCOC)c(OCCOC)cc23)c1 [erlotinib]
In short: (§1)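 K562 cells at 2×10^6 cells/mL were given 10 μM compound for 30 min. Aliquots then went through 3 min of heating across 48°C-58°C, were pooled, and were extracted in PBS with 0.5% NP-40 at 4°C, and the supernatant after 21,000xg for 90 min was quantified by TMTpro 16plex LC-MS/MS with channel sums equalised. Thermal stability relative to control samples, from duplicates, is given as log2 fold change.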

[1] = compound: C/C(=N\NC(=O)C1=CC(=CC=C1)S(=O)(=O)N2CCOCC2)/C3=C(C=CC(=C3)Cl)O
In short: as §1

[2] = compound: C1=CC(=C(C=C1Cl)C2=NC3=NC=CN=C3C(=N2)NC4=CC=NC=C4)F
In short: as §1

[3] = compound: C1=CC(=CC=C1C2=NC3=C(N2)C=C(C=C3)C(=O)N)OC4=CC=C(C=C4)Cl
In short: as §1

[4] = compound: C1=CC2=C(C=CC(=C2)/C=C\3/C(=O)NC(=NCC4=CC=CS4)S3)N=C1
In short: as §1

[5] = compound: C1=CC2=NC=CN=C2C=C1/C=C/3\C(=O)NC(=O)S3
In short: as §1

[6] = compound: C1=CC=C(C=C1)C2=NC(=C(N2)C3=CC=NC=C3)C4=CC(=C(C=C4)Cl)O
In short: as §1

[7] = compound: C1=CC=C2C(=C1)C3=NNC4=CC=CC(=C43)C2=O
In short: as §1

[8] = compound: C1CCN(C1)C(=O)NC2=CC=CC(=C2)NC3=NC=C(C(=N3)NCCC4=CN=CN4)Br
In short: as §1

[9] = compound: C1CN(CCC1(CC2=CC=C(C=C2)Cl)N)C3=NC=NC4=C3C=CN4
In short: as §1

Measured: log2 fold change

MRPL34 (UniProt Q9BQ48)
inactive: erlotinib -0.029 | [1] -0.167 | [2] -0.116 | [3] 0.101 | [4] -0.048 | [5] -0.03 | [6] 0.006 | [7] 0.018 | [8] -0.004 | [9] -0.174

MRPS21 (UniProt P82921)
inactive: erlotinib 0.014 | [1] -0.04 | [2] -0.096 | [3] 0.042 | [4] -0.241 | [5] -0.138 | [6] -0.019 | [7] 0.297 | [8] -0.091 | [9] -0.07

MRPS6 (UniProt P82932)
inactive: erlotinib 0.001 | [1] 0.006 | [2] 0.006 | [3] 0.088 | [4] 0.01 | [5] 0.112 | [6] 0.128 | [7] 0.079 | [8] -0.039 | [9] -0.093

OXSM (UniProt Q9NWU1)
inactive: erlotinib -0.079 | [1] 0.024 | [2] 0.005 | [3] 0.055 | [4] -0.052 | [5] -0.001 | [6] 0.053 | [7] -0.034 | [8] -0.042 | [9] 0.019

MYH10 isoform 3 (UniProt P35580)
inactive: erlotinib -0.002 | [1] 0.043 | [2] 0.089 | [3] -0.032 | [4] 0.006 | [5] 0.01 | [6] 0.034 | [7] 0.021 | [8] 0.015 | [9] -0.024

NBN (UniProt O60934)
inactive: erlotinib 0.064 | [1] 0.087 | [2] 0.06 | [3] 0.033 | [4] 0.005 | [5] 0.028 | [6] 0.012 | [7] 0.002 | [8] -0.029 | [9] 0.037

NDUFS4 (UniProt O43181)
inactive: erlotinib -0.001 | [1] -0.031 | [2] -0.004 | [3] 0.07 | [4] -0.093 | [5] 0.077 | [6] -0.104 | [7] -0.081 | [8] 0.082 | [9] 0.111

PACS1 (UniProt Q6VY07)
inactive: erlotinib 0.027 | [1] 0.036 | [2] -0.049 | [3] 0.01 | [4] 0.016 | [5] -0.077 | [6] -0.039 | [7] -0.084 | [8] -0.048 | [9] -0.063

NANS (UniProt Q9NR45)
inactive: erlotinib -0.016 | [1] 0.031 | [2] 0.066 | [3] -0.022 | [4] 0.028 | [5] 0.023 | [6] 0.036 | [7] 0.02 | [8] 0.016 | [9] 0.022

NEDD4 isoform 4 (UniProt P46934)
inactive: erlotinib -0.024 | [1] 0.067 | [2] 0.048 | [3] -0.011 | [4] 0.052 | [5] 0.066 | [6] 0.048 | [7] -0.001 | [8] 0.003 | [9] -0.053

MITD1 (UniProt Q8WV92)
UniProt Q8WV92, sequence (Q8WV92 whole entry, looked up): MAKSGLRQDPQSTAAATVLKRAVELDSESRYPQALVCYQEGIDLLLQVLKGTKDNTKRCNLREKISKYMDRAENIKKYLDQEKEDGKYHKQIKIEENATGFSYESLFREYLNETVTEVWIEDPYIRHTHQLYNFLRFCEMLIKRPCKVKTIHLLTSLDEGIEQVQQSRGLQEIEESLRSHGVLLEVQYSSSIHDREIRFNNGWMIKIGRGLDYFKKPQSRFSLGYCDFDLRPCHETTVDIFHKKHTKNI
inactive: erlotinib 0.011 | [1] -0.009 | [2] 0.148 | [3] 0.037 | [4] 0.044 | [5] 0.036 | [6] -0.015 | [7] 0.101 | [8] 0.03 | [9] -0.024

MT-ND4 (UniProt P03905)
inactive: erlotinib 0.152 | [1] -0.077 | [2] 0.053 | [3] -0.028 | [4] -0.026 | [5] 0.044 | [6] -0.009 | [7] 0.078 | [8] -0.007 | [9] -0.036

NDUFS7 (UniProt O75251)
UniProt O75251, sequence (O75251 whole entry, looked up): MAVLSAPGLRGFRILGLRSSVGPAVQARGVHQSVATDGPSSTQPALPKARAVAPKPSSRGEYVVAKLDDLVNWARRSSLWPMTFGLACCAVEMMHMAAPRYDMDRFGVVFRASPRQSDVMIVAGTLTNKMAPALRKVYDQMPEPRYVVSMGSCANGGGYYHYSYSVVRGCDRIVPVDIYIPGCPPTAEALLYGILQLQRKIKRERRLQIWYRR
inactive: erlotinib 0.129 | [1] -0.011 | [2] 0.039 | [3] -0.011 | [4] 0.062 | [5] 0.038 | [6] -0.052 | [7] 0.035 | [8] 0.045 | [9] 0.011

NCAPD2 (UniProt Q15021)
UniProt Q15021, sequence (Q15021 whole entry, looked up): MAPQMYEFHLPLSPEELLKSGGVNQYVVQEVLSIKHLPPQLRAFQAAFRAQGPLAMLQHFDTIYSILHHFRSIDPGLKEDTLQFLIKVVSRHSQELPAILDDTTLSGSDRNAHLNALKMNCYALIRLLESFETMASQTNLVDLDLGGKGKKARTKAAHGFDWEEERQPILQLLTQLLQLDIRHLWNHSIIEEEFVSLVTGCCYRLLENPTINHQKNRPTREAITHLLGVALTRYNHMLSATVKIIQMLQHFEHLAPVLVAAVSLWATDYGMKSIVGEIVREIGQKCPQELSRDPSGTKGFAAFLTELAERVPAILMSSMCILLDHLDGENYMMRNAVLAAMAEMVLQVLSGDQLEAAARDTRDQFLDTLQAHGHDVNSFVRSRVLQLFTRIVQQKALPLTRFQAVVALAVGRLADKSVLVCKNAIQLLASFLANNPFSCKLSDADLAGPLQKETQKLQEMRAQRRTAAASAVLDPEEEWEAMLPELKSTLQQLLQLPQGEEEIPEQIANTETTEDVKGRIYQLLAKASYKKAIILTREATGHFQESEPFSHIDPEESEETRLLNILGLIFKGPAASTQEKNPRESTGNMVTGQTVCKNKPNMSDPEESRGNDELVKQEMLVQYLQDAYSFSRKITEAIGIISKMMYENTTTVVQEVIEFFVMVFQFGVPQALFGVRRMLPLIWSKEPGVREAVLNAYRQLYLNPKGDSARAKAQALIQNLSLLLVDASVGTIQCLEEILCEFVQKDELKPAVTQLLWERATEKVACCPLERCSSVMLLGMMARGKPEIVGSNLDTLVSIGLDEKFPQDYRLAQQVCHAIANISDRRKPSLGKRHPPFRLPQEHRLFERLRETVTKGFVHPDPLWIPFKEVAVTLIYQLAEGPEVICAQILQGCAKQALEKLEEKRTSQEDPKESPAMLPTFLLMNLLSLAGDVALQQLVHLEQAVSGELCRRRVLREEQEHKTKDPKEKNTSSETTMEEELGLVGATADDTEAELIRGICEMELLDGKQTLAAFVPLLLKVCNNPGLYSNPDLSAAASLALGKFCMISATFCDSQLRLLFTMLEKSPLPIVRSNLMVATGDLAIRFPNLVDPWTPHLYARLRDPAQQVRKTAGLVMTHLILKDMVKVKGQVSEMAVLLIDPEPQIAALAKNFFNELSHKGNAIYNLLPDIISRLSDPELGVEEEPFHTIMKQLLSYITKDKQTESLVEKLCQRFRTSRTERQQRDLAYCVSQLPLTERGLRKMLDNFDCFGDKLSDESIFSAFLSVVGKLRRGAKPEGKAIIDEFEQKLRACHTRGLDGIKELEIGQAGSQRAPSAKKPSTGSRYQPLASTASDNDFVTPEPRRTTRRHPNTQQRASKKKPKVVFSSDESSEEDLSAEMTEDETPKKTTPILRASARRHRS
inactive: erlotinib 0.029 | [1] 0.107 | [2] 0.005 | [3] -0.05 | [4] 0.024 | [5] 0.04 | [6] 0.013 | [7] 0.022 | [8] -0.001 | [9] -0.103

MINK1 (UniProt Q8N4C8)
UniProt Q8N4C8, sequence (Q8N4C8 whole entry, looked up): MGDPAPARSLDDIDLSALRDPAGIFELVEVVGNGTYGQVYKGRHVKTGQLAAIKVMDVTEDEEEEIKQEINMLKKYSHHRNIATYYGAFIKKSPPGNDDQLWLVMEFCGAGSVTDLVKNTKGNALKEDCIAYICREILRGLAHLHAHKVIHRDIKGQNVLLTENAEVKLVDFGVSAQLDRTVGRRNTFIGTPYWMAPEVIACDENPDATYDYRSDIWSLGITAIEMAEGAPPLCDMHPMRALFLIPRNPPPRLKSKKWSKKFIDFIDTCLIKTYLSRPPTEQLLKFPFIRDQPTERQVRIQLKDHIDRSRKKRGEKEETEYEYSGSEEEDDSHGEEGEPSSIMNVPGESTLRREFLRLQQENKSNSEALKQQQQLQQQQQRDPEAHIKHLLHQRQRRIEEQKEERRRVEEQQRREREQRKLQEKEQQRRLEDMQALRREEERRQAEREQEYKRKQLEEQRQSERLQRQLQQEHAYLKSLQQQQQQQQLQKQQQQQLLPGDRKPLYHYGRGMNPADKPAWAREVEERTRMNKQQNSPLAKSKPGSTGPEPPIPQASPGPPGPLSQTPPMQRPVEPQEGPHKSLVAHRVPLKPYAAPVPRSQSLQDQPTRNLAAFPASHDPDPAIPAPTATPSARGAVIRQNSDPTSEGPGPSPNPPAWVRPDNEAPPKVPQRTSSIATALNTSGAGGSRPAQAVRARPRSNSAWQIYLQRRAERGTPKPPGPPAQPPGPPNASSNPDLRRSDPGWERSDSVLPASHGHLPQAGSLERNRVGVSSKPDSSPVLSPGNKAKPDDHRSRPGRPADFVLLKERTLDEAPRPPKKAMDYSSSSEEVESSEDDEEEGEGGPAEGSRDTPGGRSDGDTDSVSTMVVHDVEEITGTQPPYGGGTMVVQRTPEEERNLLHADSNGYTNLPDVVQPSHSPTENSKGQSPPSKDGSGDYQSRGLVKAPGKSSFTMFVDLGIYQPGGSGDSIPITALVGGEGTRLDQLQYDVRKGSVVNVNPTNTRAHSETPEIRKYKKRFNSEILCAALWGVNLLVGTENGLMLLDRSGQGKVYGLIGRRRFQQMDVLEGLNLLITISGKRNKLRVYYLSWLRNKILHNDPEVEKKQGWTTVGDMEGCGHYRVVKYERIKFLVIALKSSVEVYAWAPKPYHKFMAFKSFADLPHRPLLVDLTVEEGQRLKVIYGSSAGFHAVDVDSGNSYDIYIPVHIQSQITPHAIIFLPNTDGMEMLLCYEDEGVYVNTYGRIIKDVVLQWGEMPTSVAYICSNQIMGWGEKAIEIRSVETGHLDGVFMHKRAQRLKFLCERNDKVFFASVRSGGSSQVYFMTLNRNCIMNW
inactive: erlotinib -0.05 | [1] 0.053 | [2] -0.071 | [3] 0.036 | [4] -0.045 | [5] 0.001 | [6] -0.064 | [7] -0.203 | [8] -0.003 | [9] -0.008

MYH11 isoform 2 (UniProt P35749)
inactive: erlotinib 0.046 | [1] -0.081 | [2] 0.096 | [3] 0.02 | [4] 0.032 | [5] 0.018 | [6] -0.026 | [7] 0.036 | [8] -0.046 | [9] 0.028

MRPL47 (UniProt Q9HD33)
inactive: erlotinib -0.189 | [1] -0.107 | [2] -0.098 | [3] 0.096 | [4] -0.002 | [5] -0.047 | [6] -0.012 | [7] 0.094 | [8] -0.004 | [9] -0.273

MSTO1 (UniProt Q9BUK6)
inactive: erlotinib 0.031 | [1] 0.06 | [2] 0.075 | [3] -0.044 | [4] -0.003 | [5] 0.007 | [6] 0.038 | [7] 0.043 | [8] 0.011 | [9] -0.041

NSUN2 (UniProt Q08J23)
inactive: erlotinib -0.017 | [1] 0.137 | [2] -0.002 | [3] 0.038 | [4] -0.018 | [5] 0.006 | [6] -0.052 | [7] -0.112 | [8] -0.067 | [9] 0.064

NME7 (UniProt Q9Y5B8)
inactive: erlotinib 0.166 | [1] 0.058 | [2] -0.052 | [3] -0.247 | [4] 0.127 | [5] -0.023 | [6] 0.06 | [7] 0.006 | [8] -0.039 | [9] -0.248

NOB1 (UniProt Q9ULX3)
inactive: erlotinib 0.048 | [1] 0.061 | [2] -0.106 | [3] 0.017 | [4] -0.025 | [5] -0.08 | [6] 0.081 | [7] 0.053 | [8] 0.045 | [9] -0.078

NCAPH (UniProt Q15003)
inactive: erlotinib 0.201 | [1] 0.09 | [2] 0.008 | [3] -0.059 | [4] 0.024 | [5] 0.022 | [6] -0.009 | [7] 0.02 | [8] -0.004 | [9] -0.096

MRPS16 (UniProt Q9Y3D3)
inactive: erlotinib -0.126 | [1] 0 | [2] -0.025 | [3] 0.159 | [4] 0.014 | [5] 0.079 | [6] 0.117 | [7] 0.044 | [8] -0.085 | [9] -0.097

NAPG (UniProt Q99747)
UniProt Q99747, sequence (Q99747 whole entry, looked up): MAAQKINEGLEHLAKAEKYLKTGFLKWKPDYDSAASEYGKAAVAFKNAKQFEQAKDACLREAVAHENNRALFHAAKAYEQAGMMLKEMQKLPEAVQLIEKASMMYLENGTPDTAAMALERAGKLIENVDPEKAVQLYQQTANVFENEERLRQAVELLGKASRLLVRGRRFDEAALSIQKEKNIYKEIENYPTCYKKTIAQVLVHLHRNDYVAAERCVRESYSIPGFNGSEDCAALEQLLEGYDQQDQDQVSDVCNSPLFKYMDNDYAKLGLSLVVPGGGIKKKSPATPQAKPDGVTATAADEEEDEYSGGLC
inactive: erlotinib 0.081 | [1] 0.134 | [2] 0.072 | [3] -0.019 | [4] 0.021 | [5] 0.038 | [6] -0.009 | [7] 0.033 | [8] -0.037 | [9] -0.016

MMS19 isoform 8 (UniProt Q96T76)
UniProt Q96T76, sequence (Q96T76 whole entry, looked up): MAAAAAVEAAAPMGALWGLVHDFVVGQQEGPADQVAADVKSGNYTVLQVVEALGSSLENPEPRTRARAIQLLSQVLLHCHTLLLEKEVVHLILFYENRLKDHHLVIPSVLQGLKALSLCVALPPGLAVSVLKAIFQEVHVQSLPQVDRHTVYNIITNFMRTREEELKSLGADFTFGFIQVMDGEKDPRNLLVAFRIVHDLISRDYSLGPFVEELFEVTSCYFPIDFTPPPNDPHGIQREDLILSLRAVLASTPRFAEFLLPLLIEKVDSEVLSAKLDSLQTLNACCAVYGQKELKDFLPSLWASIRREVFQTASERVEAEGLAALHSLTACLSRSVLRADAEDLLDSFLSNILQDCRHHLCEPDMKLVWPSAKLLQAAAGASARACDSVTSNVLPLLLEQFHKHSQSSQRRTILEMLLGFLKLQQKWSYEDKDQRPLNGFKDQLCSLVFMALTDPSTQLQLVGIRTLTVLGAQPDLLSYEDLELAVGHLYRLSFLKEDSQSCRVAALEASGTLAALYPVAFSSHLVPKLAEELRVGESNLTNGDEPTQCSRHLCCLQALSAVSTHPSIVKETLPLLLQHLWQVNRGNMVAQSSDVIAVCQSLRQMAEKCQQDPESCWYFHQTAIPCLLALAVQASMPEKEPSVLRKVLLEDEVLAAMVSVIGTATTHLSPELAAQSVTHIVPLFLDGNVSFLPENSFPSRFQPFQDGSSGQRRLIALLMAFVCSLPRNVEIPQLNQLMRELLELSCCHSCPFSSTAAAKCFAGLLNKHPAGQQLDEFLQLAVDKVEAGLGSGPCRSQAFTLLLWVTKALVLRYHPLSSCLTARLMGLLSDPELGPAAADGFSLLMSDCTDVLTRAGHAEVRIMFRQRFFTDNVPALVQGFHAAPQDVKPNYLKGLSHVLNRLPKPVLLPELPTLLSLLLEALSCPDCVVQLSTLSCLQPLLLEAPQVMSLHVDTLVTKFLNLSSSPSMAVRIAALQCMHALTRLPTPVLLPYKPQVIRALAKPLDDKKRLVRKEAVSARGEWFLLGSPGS
inactive: erlotinib -0.01 | [1] 0.001 | [2] 0.044 | [3] -0.025 | [4] 0.113 | [5] 0.053 | [6] 0.05 | [7] 0.016 | [8] -0.01 | [9] -0.01

NFX1 (UniProt Q12986)
inactive: erlotinib 0.065 | [1] -0.024 | [2] -0.26 | [3] 0.058 | [4] 0.042 | [5] -0.069 | [6] -0.039 | [7] -0.107 | [8] 0.014 | [9] 0.048

NOP58 (UniProt Q9Y2X3)
UniProt Q9Y2X3, sequence (Q9Y2X3 whole entry, looked up): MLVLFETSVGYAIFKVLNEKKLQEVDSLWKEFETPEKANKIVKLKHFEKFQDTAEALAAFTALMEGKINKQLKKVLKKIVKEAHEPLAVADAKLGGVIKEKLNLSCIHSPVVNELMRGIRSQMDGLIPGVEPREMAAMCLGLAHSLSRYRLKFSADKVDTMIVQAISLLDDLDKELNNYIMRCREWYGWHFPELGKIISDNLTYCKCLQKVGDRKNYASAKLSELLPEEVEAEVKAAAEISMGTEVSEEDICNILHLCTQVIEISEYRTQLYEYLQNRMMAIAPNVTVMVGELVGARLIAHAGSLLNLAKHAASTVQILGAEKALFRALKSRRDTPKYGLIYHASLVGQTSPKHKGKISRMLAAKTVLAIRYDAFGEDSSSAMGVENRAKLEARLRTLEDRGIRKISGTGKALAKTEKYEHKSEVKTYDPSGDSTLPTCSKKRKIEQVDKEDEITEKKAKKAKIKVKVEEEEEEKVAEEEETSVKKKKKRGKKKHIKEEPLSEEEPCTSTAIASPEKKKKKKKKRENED
inactive: erlotinib -0.013 | [1] 0.001 | [2] -0.332 | [3] -0.001 | [4] -0.043 | [5] 0.034 | [6] -0.055 | [7] -0.126 | [8] -0.156 | [9] -0.143

MORC3 (UniProt Q14149)
inactive: erlotinib 0.022 | [1] 0.084 | [2] 0.171 | [3] 0.035 | [4] -0.024 | [5] 0.068 | [6] 0.012 | [7] 0.014 | [8] -0.026 | [9] -0.162

NUDT1 (UniProt P36639)
active: [9] 1.01
inactive: erlotinib 0.164 | [1] -0.018 | [2] 0.135 | [3] -0.068 | [4] 0 | [5] -0.032 | [6] 0.055 | [7] 0.187 | [8] -0.009

NDFIP1 (UniProt Q9BT67)
inactive: erlotinib -0.066 | [1] 0.07 | [2] -0.046 | [3] 0.077 | [4] -0.244 | [5] 0.046 | [6] 0.005 | [7] 0.122 | [8] -0.234 | [9] -0.168
